Records with an inconclusive call do not appear. Calls of active or inactive are those of the source. How the source made its calls: active means hit-call score of the fitted dose curve at least 0.9, where 1 is the maximum; inconclusive means response in the unintended direction; inactive means score below 0.9.

This assay can be described thus: CCTE_Shafer_MEA_acute_AB: CCTE's Alamar Blue Assay for Cytotoxicity in the Neural Acute Assay, Shafer Lab (AID 2284069).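 Further: active compounds lower the viability signal compared with DMSO wells.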 As to the method:
CCTE_Shafer_MEA_acute assay is conducted using Axion Biosystems 48 well microelectrode array (MEA) plates and Maestro recording system. Each well of the MEA plate contains a grid of 16 microelectrodes embedded in the culture surface. Electrically active cells, such as neurons, can be cultured over the electrodes, and electrical activity in these cells can be recorded extracellularly. The spontaneous firing of neurons is captured from each electrode on a microsecond timescale providing both temporally and spatially precise data. […] The CCTE_Shafer_MEA_acute assay uses primary cultures of rat cortical neurons. As these cultures mature over time, neural networks develop functional activity and form cohesive networks in which electrical activity can be highly coordinated. Baseline 40-minute recordings are made on days post-plating 13 or 15, followed by a secondary 40-minute recording after chemical exposure.CCTE_Shafer_MEA_acute_AB is a component of the CCTE_Shafer_MEA_acute assay. It measures the resazurin reduction using fluorescence.Data from the assay component CCTE_Shafer_MEA_acute_AB was analyzed into 1 assay endpoint. This assay endpoint, CCTE_Shafer_MEA_acute_AB, was analyzed in the positive analysis fitting direction relative to DMSO as the negative control and baseline of activity. Using a type of viability reporter, loss-of-signal activity can be used to understand cell viability.
Metabolic activity was determined using the CellTiter Blue (CTB) assay (Promega Cat. #8081), following the manufacturer's instructions with the following modifications. Following the removal of the 50 uL sample for the LDH assay, 450 uL of media was removed from each well and replaced with 200 uL of fresh media containing a 1:6 dilution of CTB reagent for the determination of metabolic activity. Fluorescence was measured in a Fluorostar Optima fluorimeter using an excitation wavelength of 544 nm and an emission wavelength of 590 nm.
Background: Resazurin is reduced to fluorescent resorufin, in cell work by metabolically active cells.
Consider `O=C(O)c1nc(Cl)ccc1Cl`, for which the outcome was inactive.

As for `CCCN(CCC)c1c([N+](=O)[O-])cc(S(N)(=O)=O)cc1[N+](=O)[O-]`, the call was inactive.

Turning to `Cc1ccc(-c2c(Cl)nc(C#N)n2S(=O)(=O)N(C)C)cc1`, the call was inactive.

Consider `CS/C(C)=N/OC(=O)N(C)SN(C)C(=O)O/N=C(\C)SC`, for which the call was inactive.

As to `CC(C)Oc1cc(-n2nc(C(C)(C)C)oc2=O)c(Cl)cc1Cl`, the compound was classed as inactive.

With `CNC(=O)ON=CC(C)(C)SC`, the outcome was inactive.

`COC(=O)N(OC)c1ccccc1COc1ccn(-c2ccc(Cl)cc2)n1`: the compound was called inactive.

On to `CCOP(=S)(OCC)SCn1c(=O)oc2cc(Cl)ccc21`, for which the result was inactive.

On to `CCNc1nc(Cl)nc(NC(C)C)n1`, for which the result was inactive.

As to `OC(c1ccc(Cl)cc1)(c1cncnc1)c1ccccc1Cl` (centres undefined), the compound was called inactive.

On to `CC(Oc1ccc(Cl)cc1Cl)C(=O)O` (centres undefined), for which the outcome was inactive.

In the case of `N#CC(CCc1ccc(Cl)cc1)(Cn1cncn1)c1ccccc1` (centres undefined), the compound was called inactive.

Turning to `C=CCC1=C(C)C(OC(=O)C2C(C=C(C)C)C2(C)C)CC1=O` (centres undefined), the result was inactive.

Regarding `CCCCNC(=O)OCC#CI`, the compound was called inactive.

As to `Cc1c(F)c(F)c(COC(=O)C2C(/C=C(\Cl)C(F)(F)F)C2(C)C)c(F)c1F` (centres undefined), the compound was classed as inactive.

For `CON(C)C(=O)Nc1ccc(Cl)c(Cl)c1`, the compound was classed as inactive.

For `C=CCC1=C(C)[C@@H](OC(=O)[C@@H]2[C@@H](C=C(C)C)C2(C)C)CC1=O`, the result was inactive.

Consider `COC(=O)C(C)Oc1ccc(Oc2ccc(Cl)cc2Cl)cc1` (centres undefined), for which the compound was classed as inactive.

With `N#Cc1nn(-c2c(Cl)cc(C(F)(F)F)cc2Cl)c(N)c1S(=O)C(F)(F)F` (centres undefined), the compound was called inactive.

For the compound `C#CCOS(=O)OC1CCCCC1Oc1ccc(C(C)(C)C)cc1` (centres undefined), the compound was called inactive.

For `Fc1ccc(Oc2ccnc3cc(Cl)cc(Cl)c23)cc1`, the call was inactive.

On to `CO/C=C(/C(=O)OC)c1ccccc1Oc1cc(Oc2ccccc2C#N)ncn1`, for which the outcome was inactive.

Turning to `CCCC1COC(Cn2cncn2)(c2ccc(Cl)cc2Cl)O1` (centres undefined), the compound was classed as inactive.

Regarding `CC1COC(Cn2cncn2)(c2ccc(Oc3ccc(Cl)cc3)cc2Cl)O1` (centres undefined), the outcome was inactive.
